We go through 84 compounds from PMC4336329 (PLoS ONE, 2015).

Hit rate of the full screen: of about 310,000 compounds, about 14,000 (4.5%) showed an effect of 50% or more. The effect is printed as a negative number. Shown is part of a subset that was picked to be rich in strong results.
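Note: peak tail current of the secondary pulse compared with the same well before compound.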

Sequence of human ether-à-go-go-related gene (hERG) potassium channel (Q12809 whole entry, looked up): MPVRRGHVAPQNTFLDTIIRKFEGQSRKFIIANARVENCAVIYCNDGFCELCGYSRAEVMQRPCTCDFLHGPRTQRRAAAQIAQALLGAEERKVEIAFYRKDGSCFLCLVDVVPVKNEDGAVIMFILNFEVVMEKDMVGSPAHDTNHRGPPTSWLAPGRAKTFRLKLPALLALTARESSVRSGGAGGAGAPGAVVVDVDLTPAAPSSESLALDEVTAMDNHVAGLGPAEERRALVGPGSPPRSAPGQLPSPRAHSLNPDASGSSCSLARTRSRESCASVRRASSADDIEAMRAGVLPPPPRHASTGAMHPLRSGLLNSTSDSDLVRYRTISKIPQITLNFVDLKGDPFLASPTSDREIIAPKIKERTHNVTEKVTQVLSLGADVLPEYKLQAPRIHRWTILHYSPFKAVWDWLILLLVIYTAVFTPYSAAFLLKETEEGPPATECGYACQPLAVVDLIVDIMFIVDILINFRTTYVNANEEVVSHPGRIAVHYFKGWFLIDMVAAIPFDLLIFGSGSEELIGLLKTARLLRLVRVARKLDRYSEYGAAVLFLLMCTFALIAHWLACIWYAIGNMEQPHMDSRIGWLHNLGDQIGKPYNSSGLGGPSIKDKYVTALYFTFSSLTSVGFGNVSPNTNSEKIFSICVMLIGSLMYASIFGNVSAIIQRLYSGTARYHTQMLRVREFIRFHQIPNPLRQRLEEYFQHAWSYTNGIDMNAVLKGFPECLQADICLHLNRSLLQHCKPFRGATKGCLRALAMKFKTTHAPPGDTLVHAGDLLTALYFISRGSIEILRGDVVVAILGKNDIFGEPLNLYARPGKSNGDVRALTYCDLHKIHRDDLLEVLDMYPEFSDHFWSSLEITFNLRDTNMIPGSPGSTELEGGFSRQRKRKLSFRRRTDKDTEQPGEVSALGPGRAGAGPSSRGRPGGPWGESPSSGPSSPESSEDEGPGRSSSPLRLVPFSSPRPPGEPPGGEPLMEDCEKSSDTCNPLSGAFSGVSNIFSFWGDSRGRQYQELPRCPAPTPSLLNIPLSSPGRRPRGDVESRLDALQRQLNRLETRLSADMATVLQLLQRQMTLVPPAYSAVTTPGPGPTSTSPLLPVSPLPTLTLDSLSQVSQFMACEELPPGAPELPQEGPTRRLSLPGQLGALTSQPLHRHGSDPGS

This test has as its target human ether-à-go-go-related gene (hERG) potassium channel (human, UniProt Q12809). Nature of the test: primary screen, population patch clamp on CHO cells stably expressing hERG; higher = less effect of the substance.
Consider `CCCn1c(NCc2cccc(OC)c2O)nc2ccccc21`, for which the “hERG current change (%, negative = inhibition) at 10uM” value was determined as -18.1%.
As for `COc1ccc(Cl)cc1NC(=O)c1cc(-c2ccc(C)cc2O)n[nH]1`, the “hERG current change (%, negative = inhibition) at 10uM” value is reported as 15.9%.
In the case of `C=CCn1c(SCC(=O)Nc2cccnc2Cl)nnc1-c1ccc(Cl)cc1`, the “hERG current change (%, negative = inhibition) at 10uM” value is -45.4%.
For `COc1ccc(CN(C2CCCC2)S(=O)(=O)c2ccc(-n3cnnn3)c(OC)c2)cc1OC`, the “hERG current change (%, negative = inhibition) at 10uM” value is -28.1%.
`COC(=O)c1nnn(CC(=O)NC(=O)Nc2cccc(Cl)c2C)c1C(=O)OC`: the “hERG current change (%, negative = inhibition) at 10uM” value was -0.536%.
Turning to `O=C(CCCNC(=O)c1ccc(Cl)cc1)Nc1ccccc1F`, the “hERG current change (%, negative = inhibition) at 10uM” value was 7%.
For `CNCCCOc1ccc(C)cc1Br.O=C(O)C(=O)O`, the “hERG current change (%, negative = inhibition) at 10uM” value was -10.9%.
For `COc1cc(CNC2CCCc3ccccc32)cc(OC)c1OC.O=C(O)C(=O)O` (stereo not drawn), the “hERG current change (%, negative = inhibition) at 10uM” value is reported as -13.9%.
For `CC(C)Cn1c(N)c(C(=O)CSc2nc3ccccc3c(=O)n2CCCN2CCOCC2)c(=O)n(C)c1=O`, the “hERG current change (%, negative = inhibition) at 10uM” value is -22.2%.
For `COc1ccc(N2CCN(CCNC(=O)CCN3C(=O)COc4ccccc43)CC2)cc1`, the “hERG current change (%, negative = inhibition) at 10uM” value is listed as -47%.
Take `Cc1cc(=O)oc(C)c1C(=O)NCCCN1CCN(c2ccccc2F)CC1`: the “hERG current change (%, negative = inhibition) at 10uM” value amounted to -40.4%.
Consider `COc1ccc(-c2nnc(SC(C)C(=O)NCc3ccc4c(c3)OCO4)n2Cc2ccco2)cc1` (stereo not drawn), for which the “hERG current change (%, negative = inhibition) at 10uM” value is -55.1%.
As to `CC(C)(C)C(=O)/C=C(\N)c1ccncc1`, the “hERG current change (%, negative = inhibition) at 10uM” value was 1.74%.
In the case of `COc1ccc(N2CCN(C(=O)Cn3ncc4c([nH]c5ccccc54)c3=O)CC2)cc1` it was 9.02%.
Consider `Cn1c(CN2CCN(C(=O)COc3ccccc3)CC2)nc2cc([N+](=O)[O-])ccc21`, for which the “hERG current change (%, negative = inhibition) at 10uM” value is reported as -55.2%.
In the case of `N#C/C(=C\c1ccc(OCc2ccc(Br)cc2)cc1)C(=O)Nc1cccc(C(=O)O)c1` it was 17.8%.
Consider `Cc1ccc(C2(O)CN(c3ccccc3)C3=[N+]2CCS3)cc1.[Br-]` (stereo not drawn), for which the “hERG current change (%, negative = inhibition) at 10uM” value is -32.6%.
With `Cc1ccc(/C=C(/NC(=O)c2ccccc2)C(=O)NCCc2c[nH]c3ccccc23)o1` the figure was -21.3%; with `O=C(NC1CC1)C1CCN(C2CCN(Cc3ccccc3C(F)(F)F)CC2)CC1`, -53.1%; with `O=C(c1ccc(C(F)(F)F)cc1)N1CCN(c2ccc(N3CCOCC3)nn2)CC1`, -67.9%.
Take `COc1ccc2cc(C#N)c(SCC(=O)N3CC(=O)Nc4ccccc43)nc2c1`: the “hERG current change (%, negative = inhibition) at 10uM” value is 14.9%.
As to `O=C(CCN1CCN(Cc2ccccc2)CC1)Nc1cccc(Br)c1`, the “hERG current change (%, negative = inhibition) at 10uM” value is -63%.
Take `CC(=O)c1ccc(Nc2cc(C)nc3c(C)cccc23)cc1`: the “hERG current change (%, negative = inhibition) at 10uM” value is reported as -36.2%.
As to `CCC1(c2ccccc2)NC(=O)N(CC(=O)Nc2cc(S(=O)(=O)N3CCOCC3)ccc2OC(C)C)C1=O` (stereo not drawn), the “hERG current change (%, negative = inhibition) at 10uM” value was -55.7%.
As for `CC(=O)c1cccc(NC(=O)N2CCC(c3ccc(C)cc3)C2)c1` (stereo not drawn), the “hERG current change (%, negative = inhibition) at 10uM” value is reported as -13.8%.
On to `COc1ccc(CNC(=O)c2cc(-c3ccc(OC)c(OC)c3)on2)cc1`, for which the “hERG current change (%, negative = inhibition) at 10uM” value was 6.84%.
Take `O=C(/C=C/c1ccc(OCCCF)cc1)N1CCOCC1`: the “hERG current change (%, negative = inhibition) at 10uM” value is 1.61%.
Regarding `CCOc1ccc(S(=O)(=O)N2CCCCC2)cc1NC(=O)CN1C(=O)NC(CC)(c2ccccc2)C1=O` (stereo not drawn), the “hERG current change (%, negative = inhibition) at 10uM” value came out at -15%.
In the case of `O=[N+]([O-])c1ccc(N2CCNCC2)cc1NCc1ccco1` it was -28.2%; in that of `CCN(CC)c1ccc(NC(=O)CSc2nnc3nc(C)cc(C)n23)cc1`, -0.579%.
With `NC(=O)c1nsc(C(=O)N(c2cccc(F)c2)C(C(=O)NCc2ccccc2)c2ccc(O)cc2)c1N` (stereo not drawn) the figure was -22.4%; with `CCOc1ccccc1N1CCN(Cc2ccco2)CC1`, -14.9%; with `COC(=O)[C@@]12CCCCN1[C@H](c1ccc(SC3CCCCC3)c(OC)c1)[C@@H]1C(=O)N(C)C(=O)[C@@H]12.O=C(O)C(F)(F)F`, 19.8%.
On to `COC(=O)C1=CN(CCCN2CCCC2=O)C=C(C(=O)OC)C1c1cccs1`, for which the “hERG current change (%, negative = inhibition) at 10uM” value is given as -25.1%.
`CNC(=O)NC(=O)COC(=O)c1cccc(S(=O)(=O)N2CC3(C)CC2CC(C)(C)C3)c1` (stereo not drawn): the “hERG current change (%, negative = inhibition) at 10uM” value was -14.4%.
As to `CC(C)[C@H](NC(=O)c1c(F)cccc1F)C(=O)N1CCN(c2ccc(F)cc2)CC1`, the “hERG current change (%, negative = inhibition) at 10uM” value was -54.2%.
As to `O=C(CN1C(=O)NC2(CCCCCC2)C1=O)N1CCN(c2ccccc2)CC1`, the “hERG current change (%, negative = inhibition) at 10uM” value is -2.9%.
As to `Cc1cc(C(=O)CSc2nnc(-c3ccc(F)cc3)o2)c(C)n1CC1CCCO1` (stereo not drawn), the “hERG current change (%, negative = inhibition) at 10uM” value is listed as -7.13%.
Turning to `CCn1cc(C(=O)O)c(=O)c2cc(F)c(N3CCN(C(=S)NC(=O)c4cccc(F)c4)CC3)cc21`, the “hERG current change (%, negative = inhibition) at 10uM” value was found to be 5.44%.
As for `COc1ccc(Nc2nnc(Cc3ccncc3)c3ccccc23)c(OC)c1`, the “hERG current change (%, negative = inhibition) at 10uM” value is listed as -72.7%.
As for `CCOC(=O)c1cc(-c2ccc(N3CCOCC3)cc2)nn1-c1ccccc1`, the “hERG current change (%, negative = inhibition) at 10uM” value is -48.9%.
For `CC(C)(C)SCCNC(=O)c1ccc(Cl)c(S(=O)(=O)N2CCOCC2)c1`, the “hERG current change (%, negative = inhibition) at 10uM” value is on record as -6.74%.
With `Cn1c(-c2cccc([N+](=O)[O-])c2)cnc1NCc1cccc(F)c1.O=C(O)C(=O)O`, the “hERG current change (%, negative = inhibition) at 10uM” value was -54.1%.
As for `Cc1ccccc1NNC(N)=S`, the “hERG current change (%, negative = inhibition) at 10uM” value was 5.65%.
With `CCOC(=O)C1CCCN(C(=O)c2sc3nc(-c4ccccc4)cn3c2C)C1` (stereo not drawn) the figure was -59.8%; with `CN(C)CCn1c(NCc2ccc3c(c2)OCO3)nc2ccccc21.Cl`, -59.5%; with `CC1CN(CCOCCOc2ccccc2-c2ccccc2)CC(C)O1.O=C(O)C(=O)O` (stereo not drawn), -13.5%.
Take `COc1ccc(/C=C/C(=O)Nc2ccccc2)cc1S(=O)(=O)N1CCOCC1`: the “hERG current change (%, negative = inhibition) at 10uM” value is recorded as -52.2%.
With `CCC(=O)c1ccc(OCC(=O)N2CCN(c3ccccn3)CC2)cc1`, the “hERG current change (%, negative = inhibition) at 10uM” value was -31.5%.
Turning to `Cc1cc(C)cc(NC(=O)CCCSc2nc3ccccc3[nH]2)c1`, the “hERG current change (%, negative = inhibition) at 10uM” value was -2.7%.
With `CCN1CCCC1CN(Cc1cc2ccc(C)cc2[nH]c1=O)C(=S)Nc1ccccc1OC` (stereo not drawn) the figure was 46.7%; with `CCCCCn1c(=O)c(C(=O)Nc2ccccc2N)c(O)c2ccccc21`, 21.4%; with `CN(C)C(CNC(=O)CCc1c[nH]c2ccccc12)c1ccccc1` (stereo not drawn), -5.7%.
With `O=C(NC1CCCCC1)C(c1ccc2ncccc2c1)N(Cc1cccs1)C(=O)c1cccs1` (stereo not drawn) the figure was -51.3%; with `COC(=O)c1ccc(N2CCN(C)CC2)c(NC(=O)c2ccc(Br)o2)c1`, -55.8%; with `CCN(CC)CCNC(=S)Nc1ccc2nc(N3CCN(CC)CC3)cc(C)c2c1`, 11.2%.
As to `O=C(CNC(=S)N(Cc1ccccc1)Cc1ccccc1F)NCCc1ccccc1`, the “hERG current change (%, negative = inhibition) at 10uM” value is recorded as 3.73%.
For the compound `COc1ccc(OC)c(-c2cc(C(=O)NCCN3CCOCC3)no2)c1`, the “hERG current change (%, negative = inhibition) at 10uM” value is given as -5%.
As for `COCC(=O)N1CCCC(C(=O)c2ccc(-c3ccccc3)c(F)c2)C1` (stereo not drawn), the “hERG current change (%, negative = inhibition) at 10uM” value is -23.3%.
`COC(=O)Cn1c(=NC(=O)c2cc(OC)c(OC)c(OC)c2)sc2cc(OC)ccc21`: the “hERG current change (%, negative = inhibition) at 10uM” value is 1.18%.
`CC12CCC(C(=O)NCc3ccco3)(OC1=O)C2(C)C` (stereo not drawn): the “hERG current change (%, negative = inhibition) at 10uM” value was 2.02%.
As to `O=C(c1ccc(F)cc1)C1CCN(C(=S)Nc2ccccc2Cl)CC1`, the “hERG current change (%, negative = inhibition) at 10uM” value is 0.35%.
For `COc1ccc(NC(=O)CCC(=O)Nc2ccc3nc(N4CCOCC4)cc(C)c3c2)c(OC)c1`, the “hERG current change (%, negative = inhibition) at 10uM” value worked out at 16.5%.
Consider `CCCN(CCC)CCNC(=O)c1cc2c(C)nc3ccccc3c2o1`, for which the “hERG current change (%, negative = inhibition) at 10uM” value is given as -29.7%.
Regarding `COc1ccc(C(=O)c2ccc(N3CCOCC3)c([N+](=O)[O-])c2)cc1`, the “hERG current change (%, negative = inhibition) at 10uM” value was -43.7%.
For the compound `CCn1c(SCC(=O)Nc2oc(-c3ccccc3)c(-c3ccccc3)c2C#N)nnc1-c1cc(OC)cc(OC)c1`, the “hERG current change (%, negative = inhibition) at 10uM” value was found to be -5.33%.
For `O=C(O)C#Cc1cccc2ccccc12`, the “hERG current change (%, negative = inhibition) at 10uM” value is 29.8%.
In the case of `Cc1cc(-c2csc(N)n2)c(C)n1CCc1ccccc1.Cl` it was -12.4%; in that of `COc1ccc(OC)c(S(=O)(=O)N2CCC(C(=O)N3CCN(c4ccc(F)cc4)CC3)CC2)c1`, -78%; in that of `CSc1ncc(/C=C2/C(=O)NC(=O)N(C)C2=O)cn1`, 18.8%.
In the case of `COc1ccc(CCNC(=O)C2CCCCC2C(=O)O)cc1OC` (stereo not drawn), the “hERG current change (%, negative = inhibition) at 10uM” value is -2.9%.
Consider `CCOc1cc2[nH]c(=S)n(CCCC(=O)NCc3ccco3)c(=O)c2cc1OCC`, for which the “hERG current change (%, negative = inhibition) at 10uM” value is -7.08%.
With `Cc1cccc(NC(=O)CN2CCN(C(=O)c3cccc(-n4cnnn4)c3)CC2)c1C` the figure was -41.5%; with `COc1ccccc1N1CCN(Cc2cc(=O)c(OCC(=O)Nc3ccccc3)co2)CC1`, 25.5%; with `CCN(CC)c1ccc(/C=N/NC(=O)c2ccc3nc[nH]c3c2)cc1`, -22%.
On to `COC(C(=O)Nc1ccnn1C1CCN(Cc2cnn(C(C)C)c2)CC1)c1ccccc1` (stereo not drawn), for which the “hERG current change (%, negative = inhibition) at 10uM” value worked out at -2.06%.
As for `Cc1cccn2c(=O)c3cc(C(=O)NC4CCCC4)c(=N)n(Cc4ccc(F)cc4)c3nc12`, the “hERG current change (%, negative = inhibition) at 10uM” value was -68.2%.
Take `O=C(c1ccc2snnc2c1)N1CCSCC1`: the “hERG current change (%, negative = inhibition) at 10uM” value amounted to 4.21%.
For `Cc1nc([N+](=O)[O-])c(NCCO)n1Cc1ccccc1`, the “hERG current change (%, negative = inhibition) at 10uM” value is 8.23%.
In the case of `COc1ccc(C(=O)Nc2ccc3nc(N4CCCCC4)cc(C)c3c2)cc1OC` it was -56.8%; in that of `COc1c2c(nc3occc13)C(CC=C(C)C)(OC)C(O)CC2` (stereo not drawn), 5.5%; in that of `CCOC(=O)C1(CCOc2ccccc2)CCN(CC(O)CO)CC1` (stereo not drawn), -26.9%.
Regarding `CC(=O)c1ccc(N2CCN(S(=O)(=O)c3ccc(-c4cc(C)no4)s3)CC2)cc1`, the “hERG current change (%, negative = inhibition) at 10uM” value is -1.08%.
As to `Cn1c(=O)c2c(-c3ccc(C(C)(C)C)cc3)n(N3CCOCC3)cc2n(C)c1=O`, the “hERG current change (%, negative = inhibition) at 10uM” value was -26.7%.
